± gives the standard deviation of the averaged measurements. Whole data set: some 1,900 compounds, median “CD40L-induced NF-kB luciferase activity, plate-corrected, relative to DMSO (0) and IKK inhibitor VII (-100) controls” near 0.032, cut for the lowest 2% near -26. What follows is part of a selection rich in the lowest values, with near analogues and random picks from the rest.
test system: BL2-NFkB-Luc; test: CD40L-induced NF-kB luciferase activity, plate-corrected, relative to DMSO (0) and IKK inhibitor VII (-100) controls (% normalized activity); higher = more NF-kB reporter activity (less inhibition); conditions: 9.4 µM; stimulus: tCD40L 64 ng/ml; 4.5 h
Method: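 BL2 B cells with a stable NF-kB response-element luciferase reporter (BL2-NFkB-Luc), 384-well. Cells were pre-incubated with compound at 9.4 uM for 1 h at 37 C, then stimulated with 64 ng/ml trimerized CD40L for 4.5 h; luciferase was read with Steady-Glo. Signal was normalised per plate in Genedata (median DMSO neutral control = 0, median IKK inhibitor VII at 50 uM = -100) with Assay Median plate-pattern correction; duplicate plates.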

Row | Structure (SMILES) | CD40L-induced NF-kB luciferase activity
1 | CCCCC[C@H](O)/C=C/[C@@H]1[C@@H](C/C=C\CCCC(=O)OC)[C@@H](O)C[C@H]1O | -2.47 ± 3.2
2 | O=C(c1ccc([N+](=O)[O-])cc1)N1CCSC1c1ccccc1Cl (stereo not given) | 4.04 ± 5
3 | O=c1c2ccccc2nc2n1-c1ccccc1CCC2 | -5.01 ± 3.7
4 | C[C@]12CC[C@H]3[C@@H](CCC4=CC(=O)CC[C@@]43C)[C@@H]1CC[C@@H]2C(=O)CO | -4.85 ± 1.2
5 | CC(C)Oc1ccc(C2CC(=O)N(c3ccc(C(=O)O)cc3)C2=O)cc1 (stereo not given) | -3.94 ± 6.9
6 | COC(=O)CSc1nc2ccc(N)cc2s1 | 0.507 ± 4.2
7 | CC(=O)O[C@H]1C(=O)[C@@]2(C)[C@H]([C@H](OC(=O)c3ccccc3)[C@]3(O)C[C@H](OC(=O)[C@H](O)C(NC(=O)c4ccccc4)c4ccccc4)C(C)=C1C3(C)C)[C@]1(OC(C)=O)CO[C@@H]1C[C@@H]2O (stereo not given in full) | -33.4 ± 1.3
8 | O=C(CC1SC(=O)NC1=O)Nc1ccc(Cl)cc1 (stereo not given) | 2.93 ± 5.1
9 | COc1ccc(S(N)(=O)=O)cc1C(N)=O | -2.45 ± 4.3
10 | C(=C\c1ccc2ccccc2n1)/c1ccccc1 | -56 ± 3.4
11 | COC(=O)C1=C(C)N(C)C(=S)NC1c1ccc(Cl)cc1 (stereo not given) | -1.51 ± 7.8
12 | CCOC(=O)c1cccc(C(=O)OCC)n1 | -2.95 ± 2.1
13 | CC(/C=C1\SC(=O)N(CCCC(=O)O)C1=O)=C\c1ccccc1 | -84.08 ± 0.44
14 | CC(=O)OCC(=O)[C@@]1(OC(C)=O)[C@@H](C)C[C@H]2[C@@H]3C[C@H](F)C4=CC(=O)C=C[C@]4(C)[C@@]3(F)[C@@H](O)C[C@@]21C | -17.3 ± 0.28
15 | CCn1c(/C=C/c2ccccc2)nc2ccccc2c1=O | 4.25 ± 3.8
16 | CC(C)C1CC(CCNCc2ccc(N(C)C)cc2)(c2ccccc2)CCO1 (stereo not given) | -4.73 ± 11
17 | CCC(=O)O[C@]1(C(=O)CCl)[C@@H](C)C[C@H]2[C@@H]3CCC4=CC(=O)C=C[C@]4(C)[C@@]3(F)[C@@H](O)C[C@@]21C | -21.44 ± 0.014
18 | C=CCN1C(=O)c2oc3ccccc3c(=O)c2C1c1ccc(O)c(OC)c1 (stereo not given) | -0.791 ± 0.32
19 | O=C(Nc1ccc(Oc2c(F)c(F)c(F)c(F)c2F)cc1)OC1CCN2Cc3ccccc3N=C12 (stereo not given) | -15.2 ± 2.6
20 | C=CCOC(=O)C1=C(C)NC(=O)NC1/C=C/c1ccccc1OC (stereo not given) | -0.888 ± 0.046
21 | C[C@]12CCC(=O)C=C1CC[C@@H]1[C@@H]2CC[C@@]2(C)[C@H]1CC[C@]2(O)C(=O)CO | -8.87 ± 3.8
22 | Cn1nc(-c2ccccn2)nc2c(=O)n(C)c(=O)nc1-2 | -19.1 ± 0.82
23 | CC[C@]1(O)C[C@@H]2CN(CCc3c([nH]c4ccccc34)[C@@](C(=O)OC)(c3cc4c(cc3OC)N(C=O)[C@H]3[C@@](O)(C(=O)OC)[C@H](OC(C)=O)[C@]5(CC)C=CCN6CC[C@]43[C@@H]65)C2)C1 | -50.4 ± 4.8

Row | Structure (SMILES) | CD40L-induced NF-kB luciferase activity
24 | Cn1c(=O)[nH]c2nnc(-c3ccc(Cl)c(Cl)c3)nc2c1=O | 25.5 ± 4.7
25 | O=C1OC(Nc2ccc3c(c2)OCO3)c2ccccc21 (stereo not given) | -15.2 ± 0.48
26 | Cc1oc(C=NNC(=O)CC2(C)OCCO2)cc1Br | -0.742 ± 2.4
27 | COc1ccc(O)c(C(=O)/C=C/c2cc3ccccc3o2)c1 | 83.3 ± 3.2
28 | COc1ccc(NC(=S)N2CCN(CCN3C(=O)c4cccc5cccc(c45)C3=O)CC2)cc1 | 1.19 ± 0.65
29 | O=C(/C=C/c1ccc(F)cc1)N1CC[C@@]2(O)CCCC[C@H]2C1 | -1.13 ± 0.88
30 | CC1(C)O[C@@H]2C[C@H]3[C@@H]4C[C@H](F)C5=CC(=O)CC[C@]5(C)[C@H]4[C@@H](O)C[C@]3(C)[C@]2(C(=O)CO)O1 | -21.3 ± 0.59
31 | COc1cc(C=NCC2OCCc3ccccc32)cc(OC)c1 (stereo not given) | -1.7 ± 1.9
32 | O=C1CCCCCN1Cc1ccccc1 | 3.92 ± 5.3
33 | C/C=C/c1ccc(OCCCCN2CC(C)CC(C)C2)c(OC)c1 (stereo not given) | 1.73 ± 0.88
34 | CCCC(=O)O[C@]1(C(=O)CO)CC[C@H]2[C@@H]3CCC4=CC(=O)CC[C@]4(C)[C@H]3[C@@H](O)C[C@@]21C | -31.6 ± 7.7
35 | CC(=O)OCC(=O)[C@@]12OC3(CCCC3)O[C@@H]1C[C@H]1[C@@H]3CCC4=CC(=O)C=C[C@]4(C)[C@@]3(F)[C@@H](O)C[C@@]12C | -20.2 ± 1.1
36 | O=C(Nc1c(C(=O)O)[nH]c2ccccc12)NC1CCCCC1 | -0.728 ± 0.3
37 | CC1(C)O[C@@H]2C[C@H]3[C@@H]4C[C@H](F)C5=CC(=O)C=C[C@]5(C)[C@@]4(F)[C@@H](O)C[C@]3(C)[C@]2(C(=O)CO)O1 | -23.7 ± 1.8
38 | C[C@]12CCC(=O)C=C1[C@H](O)C[C@@H]1[C@@H]2[C@@H](O)C[C@@]2(C)[C@H]1CC[C@]2(O)C(=O)CO | -8.7 ± 4.6
39 | C[C@@H]1C[C@H]2[C@@H]3CCC4=CC(=O)C=C[C@]4(C)[C@@]3(F)[C@@H](O)C[C@]2(C)[C@H]1C(=O)CO | -31.39 ± 0.23
40 | CC1/C(=C\c2ccc(Cl)cc2)C(=O)C2CC1C2(C)C (stereo not given) | 3.76 ± 2.7
41 | CCCCC(=O)O[C@]1(C(=O)CO)CC[C@H]2[C@@H]3CCC4=CC(=O)CC[C@]4(C)[C@H]3[C@@H](O)C[C@@]21C | -43.1 ± 20
42 | CC(=O)[C@@]1(O)CC[C@H]2[C@@H]3C[C@H](C)C4=CC(=O)C=C[C@]4(C)[C@@]3(F)[C@@H](O)C[C@@]21C | -27 ± 2.1
43 | CC12CCC(C(=O)N3CCc4ccccc43)(CC1=O)C2(C)C (stereo not given) | -7.25 ± 2.2
44 | O=C1OC(c2ccccc2)=C/C1=C/c1cccs1 | 30.9 ± 2.3
45 | Cc1ccc2c(c1)C(CCN)C(=O)N2Cc1ccccc1 (stereo not given) | 1.33 ± 2
